Legend:
Test in all cases: log2 ratio of Biotin-Ahx-Ub-VS probe labelling (fragment/DMSO); higher = less target engagement (more negative = stronger competition), active = hit call of the paper (q ≤ 0.05, log2 ratio ≤ -1)
Conditions in all cases: compound concentration: 200 uM; treatment time: 3 h
[1] = biological target: USP9X (UniProt Q93008)
Procedure, shortened: (§1)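 HEK293T lysate (495 µg per sample, in Tris/CHAPS/IGEPAL buffer with protease inhibitors) was exposed in triplicate for 3 h to fragment at 200 µM or to vehicle, then to Biotin-Ahx-Ub-VS at 0.5 µM final for 1 h. Labelled DUBs were enriched on NeutrAvidin, digested with LysC and trypsin, and analysed by diaPASEF LC-MS/MS. Spectronaut label-free quantities were normalised to the global median, and values are average log2 ratios of fragment over vehicle from an unpaired t-test. Only proteins with ≥2 unique peptides were used.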

[2] = biological target: UniProt O00487
Procedure, shortened: as §1

[3] = biological target: UniProt O00507
UniProt O00507, sequence (O00507 whole entry): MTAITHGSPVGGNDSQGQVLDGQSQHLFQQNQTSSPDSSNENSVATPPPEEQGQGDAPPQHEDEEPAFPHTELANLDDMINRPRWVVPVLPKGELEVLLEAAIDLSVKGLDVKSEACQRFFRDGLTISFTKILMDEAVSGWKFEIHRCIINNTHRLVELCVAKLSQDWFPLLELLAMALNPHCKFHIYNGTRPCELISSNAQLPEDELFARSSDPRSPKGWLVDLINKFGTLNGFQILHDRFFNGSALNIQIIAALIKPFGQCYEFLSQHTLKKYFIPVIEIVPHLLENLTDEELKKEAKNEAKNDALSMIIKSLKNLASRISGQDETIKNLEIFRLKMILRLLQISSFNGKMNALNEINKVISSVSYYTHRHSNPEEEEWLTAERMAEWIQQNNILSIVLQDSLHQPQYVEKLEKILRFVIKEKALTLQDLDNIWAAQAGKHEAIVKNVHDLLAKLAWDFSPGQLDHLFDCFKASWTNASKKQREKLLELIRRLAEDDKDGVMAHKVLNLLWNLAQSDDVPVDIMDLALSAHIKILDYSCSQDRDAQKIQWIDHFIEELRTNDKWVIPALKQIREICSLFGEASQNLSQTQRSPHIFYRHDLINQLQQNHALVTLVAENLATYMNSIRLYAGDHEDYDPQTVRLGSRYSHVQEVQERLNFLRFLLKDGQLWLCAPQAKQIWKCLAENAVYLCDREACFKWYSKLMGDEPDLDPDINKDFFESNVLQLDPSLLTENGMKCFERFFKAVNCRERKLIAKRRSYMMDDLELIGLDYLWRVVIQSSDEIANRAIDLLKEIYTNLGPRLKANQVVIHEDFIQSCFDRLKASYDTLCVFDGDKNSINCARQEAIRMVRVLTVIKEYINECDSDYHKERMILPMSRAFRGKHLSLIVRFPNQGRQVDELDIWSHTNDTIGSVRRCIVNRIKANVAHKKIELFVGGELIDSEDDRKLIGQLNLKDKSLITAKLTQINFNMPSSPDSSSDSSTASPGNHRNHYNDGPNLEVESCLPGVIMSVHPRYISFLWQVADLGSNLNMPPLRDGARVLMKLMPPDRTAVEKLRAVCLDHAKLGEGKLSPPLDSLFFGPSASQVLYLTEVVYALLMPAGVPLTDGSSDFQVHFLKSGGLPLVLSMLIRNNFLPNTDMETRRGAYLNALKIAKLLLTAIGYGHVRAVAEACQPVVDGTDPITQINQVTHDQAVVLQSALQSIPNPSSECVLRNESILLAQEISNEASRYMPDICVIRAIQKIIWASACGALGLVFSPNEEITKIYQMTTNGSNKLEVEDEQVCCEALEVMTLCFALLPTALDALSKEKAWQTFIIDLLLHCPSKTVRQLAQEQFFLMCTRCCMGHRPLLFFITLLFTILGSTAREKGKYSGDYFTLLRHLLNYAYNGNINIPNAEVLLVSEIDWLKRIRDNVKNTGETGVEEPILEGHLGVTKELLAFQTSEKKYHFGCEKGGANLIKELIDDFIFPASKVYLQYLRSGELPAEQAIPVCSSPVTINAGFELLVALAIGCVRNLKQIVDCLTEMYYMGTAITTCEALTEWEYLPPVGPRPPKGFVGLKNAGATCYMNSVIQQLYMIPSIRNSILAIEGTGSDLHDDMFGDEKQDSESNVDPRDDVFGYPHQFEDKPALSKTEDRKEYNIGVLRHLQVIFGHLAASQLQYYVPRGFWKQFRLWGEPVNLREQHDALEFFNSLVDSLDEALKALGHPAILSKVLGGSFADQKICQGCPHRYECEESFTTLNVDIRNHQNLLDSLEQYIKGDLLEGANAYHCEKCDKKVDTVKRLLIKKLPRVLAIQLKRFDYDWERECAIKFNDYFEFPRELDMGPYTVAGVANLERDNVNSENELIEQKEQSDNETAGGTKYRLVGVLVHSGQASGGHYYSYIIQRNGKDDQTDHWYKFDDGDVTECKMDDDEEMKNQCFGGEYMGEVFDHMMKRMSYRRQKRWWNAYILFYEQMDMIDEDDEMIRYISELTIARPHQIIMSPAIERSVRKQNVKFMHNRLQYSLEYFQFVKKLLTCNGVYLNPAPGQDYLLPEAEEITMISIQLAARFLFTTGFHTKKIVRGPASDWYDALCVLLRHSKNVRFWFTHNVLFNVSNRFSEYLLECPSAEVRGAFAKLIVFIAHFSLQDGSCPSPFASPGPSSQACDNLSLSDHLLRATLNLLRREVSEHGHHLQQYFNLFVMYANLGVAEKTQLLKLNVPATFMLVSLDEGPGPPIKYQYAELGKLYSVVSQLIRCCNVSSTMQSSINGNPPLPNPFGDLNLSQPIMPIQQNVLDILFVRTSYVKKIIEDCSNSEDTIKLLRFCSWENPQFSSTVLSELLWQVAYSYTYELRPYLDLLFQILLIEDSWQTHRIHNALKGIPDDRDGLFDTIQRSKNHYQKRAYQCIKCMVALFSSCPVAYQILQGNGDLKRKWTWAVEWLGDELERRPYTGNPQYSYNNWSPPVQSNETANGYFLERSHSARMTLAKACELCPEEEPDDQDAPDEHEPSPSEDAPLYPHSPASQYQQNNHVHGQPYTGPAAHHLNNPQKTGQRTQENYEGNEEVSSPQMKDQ
Procedure, shortened: as §1

[4] = biological target: UniProt P51784
Procedure, shortened: as §1

[5] = biological target: T1, UniProt Q5T2D3
T1 sequence (whole entry): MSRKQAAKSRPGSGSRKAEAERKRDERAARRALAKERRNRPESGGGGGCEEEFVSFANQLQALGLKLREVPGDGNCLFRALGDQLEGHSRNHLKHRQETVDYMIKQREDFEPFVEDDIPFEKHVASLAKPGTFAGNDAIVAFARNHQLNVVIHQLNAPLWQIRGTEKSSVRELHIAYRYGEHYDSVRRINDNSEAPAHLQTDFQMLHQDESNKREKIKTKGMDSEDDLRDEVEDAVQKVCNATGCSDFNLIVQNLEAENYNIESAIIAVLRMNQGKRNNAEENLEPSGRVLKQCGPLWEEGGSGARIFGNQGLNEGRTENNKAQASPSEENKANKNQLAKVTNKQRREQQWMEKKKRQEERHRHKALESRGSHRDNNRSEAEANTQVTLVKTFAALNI
Procedure, shortened: as §1

[6] = biological target: T2, UniProt Q8TE49
T2 sequence (whole entry): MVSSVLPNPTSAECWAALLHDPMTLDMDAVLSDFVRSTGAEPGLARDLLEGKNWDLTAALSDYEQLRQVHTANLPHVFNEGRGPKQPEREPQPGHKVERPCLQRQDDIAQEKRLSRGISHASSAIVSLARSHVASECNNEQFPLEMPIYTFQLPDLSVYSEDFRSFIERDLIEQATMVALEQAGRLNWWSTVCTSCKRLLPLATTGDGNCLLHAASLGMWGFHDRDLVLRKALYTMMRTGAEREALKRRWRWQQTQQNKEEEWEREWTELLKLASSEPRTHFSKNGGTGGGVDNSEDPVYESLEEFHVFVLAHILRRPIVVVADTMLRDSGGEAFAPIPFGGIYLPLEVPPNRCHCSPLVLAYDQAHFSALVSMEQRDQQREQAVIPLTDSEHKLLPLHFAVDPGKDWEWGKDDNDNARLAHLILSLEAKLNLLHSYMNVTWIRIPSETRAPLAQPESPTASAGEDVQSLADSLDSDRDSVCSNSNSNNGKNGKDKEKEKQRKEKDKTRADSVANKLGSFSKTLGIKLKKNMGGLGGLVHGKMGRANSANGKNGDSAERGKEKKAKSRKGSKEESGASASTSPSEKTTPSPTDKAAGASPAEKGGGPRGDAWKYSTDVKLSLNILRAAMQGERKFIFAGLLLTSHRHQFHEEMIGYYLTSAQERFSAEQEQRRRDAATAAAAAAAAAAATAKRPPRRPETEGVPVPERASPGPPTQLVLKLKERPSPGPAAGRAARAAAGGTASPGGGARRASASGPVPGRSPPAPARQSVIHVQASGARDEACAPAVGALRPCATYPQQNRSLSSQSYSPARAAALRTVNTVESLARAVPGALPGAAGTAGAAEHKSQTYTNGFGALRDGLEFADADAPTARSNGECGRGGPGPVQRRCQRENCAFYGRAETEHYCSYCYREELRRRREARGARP
Procedure, shortened: as §1

[7] = biological target: T3, UniProt Q9P2H5
T3 sequence (whole entry): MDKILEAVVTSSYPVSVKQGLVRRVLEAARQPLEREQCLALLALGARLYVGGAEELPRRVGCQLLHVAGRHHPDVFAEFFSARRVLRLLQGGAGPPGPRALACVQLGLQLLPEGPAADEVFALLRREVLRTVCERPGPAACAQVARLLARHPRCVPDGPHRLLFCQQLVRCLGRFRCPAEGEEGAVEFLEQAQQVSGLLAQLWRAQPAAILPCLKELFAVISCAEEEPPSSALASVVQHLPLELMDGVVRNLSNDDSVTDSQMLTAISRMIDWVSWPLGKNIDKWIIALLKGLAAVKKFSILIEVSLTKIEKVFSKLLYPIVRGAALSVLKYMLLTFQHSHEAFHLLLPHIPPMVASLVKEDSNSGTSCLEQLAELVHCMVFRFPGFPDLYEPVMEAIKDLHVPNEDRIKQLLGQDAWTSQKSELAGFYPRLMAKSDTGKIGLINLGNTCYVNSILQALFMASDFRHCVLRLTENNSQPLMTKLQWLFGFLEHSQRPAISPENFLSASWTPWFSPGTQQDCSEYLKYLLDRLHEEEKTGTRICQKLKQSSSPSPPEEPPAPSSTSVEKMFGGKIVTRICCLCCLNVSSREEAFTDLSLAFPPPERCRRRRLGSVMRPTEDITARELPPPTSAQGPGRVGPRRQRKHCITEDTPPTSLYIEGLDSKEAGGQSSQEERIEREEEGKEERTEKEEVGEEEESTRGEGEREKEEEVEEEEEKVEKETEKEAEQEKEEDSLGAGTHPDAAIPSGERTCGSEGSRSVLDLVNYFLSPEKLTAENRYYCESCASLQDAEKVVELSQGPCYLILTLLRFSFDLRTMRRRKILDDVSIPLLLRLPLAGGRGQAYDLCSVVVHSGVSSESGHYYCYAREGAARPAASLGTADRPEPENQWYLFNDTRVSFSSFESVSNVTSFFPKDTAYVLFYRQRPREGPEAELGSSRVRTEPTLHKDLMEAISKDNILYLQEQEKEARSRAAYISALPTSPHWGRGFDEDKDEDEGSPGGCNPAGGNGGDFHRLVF
Procedure, shortened: as §1

[8] = biological target: T4, UniProt Q9UGI0
T4 sequence (whole entry): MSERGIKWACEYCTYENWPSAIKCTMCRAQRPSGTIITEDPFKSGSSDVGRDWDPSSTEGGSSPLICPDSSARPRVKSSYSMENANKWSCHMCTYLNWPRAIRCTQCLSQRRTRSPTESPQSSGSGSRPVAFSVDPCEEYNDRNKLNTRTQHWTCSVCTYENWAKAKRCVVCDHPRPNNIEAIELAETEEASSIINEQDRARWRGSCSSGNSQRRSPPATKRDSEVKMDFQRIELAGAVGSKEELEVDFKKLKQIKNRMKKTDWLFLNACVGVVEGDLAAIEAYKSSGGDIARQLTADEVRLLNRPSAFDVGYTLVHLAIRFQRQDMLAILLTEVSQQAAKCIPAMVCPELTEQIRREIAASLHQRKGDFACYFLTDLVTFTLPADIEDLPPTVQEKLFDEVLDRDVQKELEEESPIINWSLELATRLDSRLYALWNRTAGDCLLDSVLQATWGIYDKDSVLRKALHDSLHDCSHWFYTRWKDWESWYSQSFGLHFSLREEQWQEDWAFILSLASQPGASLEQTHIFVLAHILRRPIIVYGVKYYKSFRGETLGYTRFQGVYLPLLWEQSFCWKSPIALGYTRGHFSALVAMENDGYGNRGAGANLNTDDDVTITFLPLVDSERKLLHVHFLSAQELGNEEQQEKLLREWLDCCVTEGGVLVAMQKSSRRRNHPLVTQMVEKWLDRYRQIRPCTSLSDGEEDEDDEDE
Procedure, shortened: as §1

[9] = biological target: T5, YOD1 (UniProt Q5VVQ6)
T5 sequence (whole entry): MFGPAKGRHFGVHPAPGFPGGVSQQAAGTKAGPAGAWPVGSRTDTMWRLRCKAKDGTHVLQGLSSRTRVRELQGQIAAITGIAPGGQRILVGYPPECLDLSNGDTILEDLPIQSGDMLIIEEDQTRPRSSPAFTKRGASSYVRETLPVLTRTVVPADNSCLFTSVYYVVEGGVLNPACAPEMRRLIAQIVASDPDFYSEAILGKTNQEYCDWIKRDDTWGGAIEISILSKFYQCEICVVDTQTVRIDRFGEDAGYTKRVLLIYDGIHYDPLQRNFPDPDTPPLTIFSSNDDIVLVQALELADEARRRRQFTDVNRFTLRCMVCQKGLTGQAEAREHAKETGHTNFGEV
Procedure, shortened: as §1

Measured: log2 ratio of Biotin-Ahx-Ub-VS probe labelling

USP9X, sequence (Q93008 whole entry, the tested form may be a part): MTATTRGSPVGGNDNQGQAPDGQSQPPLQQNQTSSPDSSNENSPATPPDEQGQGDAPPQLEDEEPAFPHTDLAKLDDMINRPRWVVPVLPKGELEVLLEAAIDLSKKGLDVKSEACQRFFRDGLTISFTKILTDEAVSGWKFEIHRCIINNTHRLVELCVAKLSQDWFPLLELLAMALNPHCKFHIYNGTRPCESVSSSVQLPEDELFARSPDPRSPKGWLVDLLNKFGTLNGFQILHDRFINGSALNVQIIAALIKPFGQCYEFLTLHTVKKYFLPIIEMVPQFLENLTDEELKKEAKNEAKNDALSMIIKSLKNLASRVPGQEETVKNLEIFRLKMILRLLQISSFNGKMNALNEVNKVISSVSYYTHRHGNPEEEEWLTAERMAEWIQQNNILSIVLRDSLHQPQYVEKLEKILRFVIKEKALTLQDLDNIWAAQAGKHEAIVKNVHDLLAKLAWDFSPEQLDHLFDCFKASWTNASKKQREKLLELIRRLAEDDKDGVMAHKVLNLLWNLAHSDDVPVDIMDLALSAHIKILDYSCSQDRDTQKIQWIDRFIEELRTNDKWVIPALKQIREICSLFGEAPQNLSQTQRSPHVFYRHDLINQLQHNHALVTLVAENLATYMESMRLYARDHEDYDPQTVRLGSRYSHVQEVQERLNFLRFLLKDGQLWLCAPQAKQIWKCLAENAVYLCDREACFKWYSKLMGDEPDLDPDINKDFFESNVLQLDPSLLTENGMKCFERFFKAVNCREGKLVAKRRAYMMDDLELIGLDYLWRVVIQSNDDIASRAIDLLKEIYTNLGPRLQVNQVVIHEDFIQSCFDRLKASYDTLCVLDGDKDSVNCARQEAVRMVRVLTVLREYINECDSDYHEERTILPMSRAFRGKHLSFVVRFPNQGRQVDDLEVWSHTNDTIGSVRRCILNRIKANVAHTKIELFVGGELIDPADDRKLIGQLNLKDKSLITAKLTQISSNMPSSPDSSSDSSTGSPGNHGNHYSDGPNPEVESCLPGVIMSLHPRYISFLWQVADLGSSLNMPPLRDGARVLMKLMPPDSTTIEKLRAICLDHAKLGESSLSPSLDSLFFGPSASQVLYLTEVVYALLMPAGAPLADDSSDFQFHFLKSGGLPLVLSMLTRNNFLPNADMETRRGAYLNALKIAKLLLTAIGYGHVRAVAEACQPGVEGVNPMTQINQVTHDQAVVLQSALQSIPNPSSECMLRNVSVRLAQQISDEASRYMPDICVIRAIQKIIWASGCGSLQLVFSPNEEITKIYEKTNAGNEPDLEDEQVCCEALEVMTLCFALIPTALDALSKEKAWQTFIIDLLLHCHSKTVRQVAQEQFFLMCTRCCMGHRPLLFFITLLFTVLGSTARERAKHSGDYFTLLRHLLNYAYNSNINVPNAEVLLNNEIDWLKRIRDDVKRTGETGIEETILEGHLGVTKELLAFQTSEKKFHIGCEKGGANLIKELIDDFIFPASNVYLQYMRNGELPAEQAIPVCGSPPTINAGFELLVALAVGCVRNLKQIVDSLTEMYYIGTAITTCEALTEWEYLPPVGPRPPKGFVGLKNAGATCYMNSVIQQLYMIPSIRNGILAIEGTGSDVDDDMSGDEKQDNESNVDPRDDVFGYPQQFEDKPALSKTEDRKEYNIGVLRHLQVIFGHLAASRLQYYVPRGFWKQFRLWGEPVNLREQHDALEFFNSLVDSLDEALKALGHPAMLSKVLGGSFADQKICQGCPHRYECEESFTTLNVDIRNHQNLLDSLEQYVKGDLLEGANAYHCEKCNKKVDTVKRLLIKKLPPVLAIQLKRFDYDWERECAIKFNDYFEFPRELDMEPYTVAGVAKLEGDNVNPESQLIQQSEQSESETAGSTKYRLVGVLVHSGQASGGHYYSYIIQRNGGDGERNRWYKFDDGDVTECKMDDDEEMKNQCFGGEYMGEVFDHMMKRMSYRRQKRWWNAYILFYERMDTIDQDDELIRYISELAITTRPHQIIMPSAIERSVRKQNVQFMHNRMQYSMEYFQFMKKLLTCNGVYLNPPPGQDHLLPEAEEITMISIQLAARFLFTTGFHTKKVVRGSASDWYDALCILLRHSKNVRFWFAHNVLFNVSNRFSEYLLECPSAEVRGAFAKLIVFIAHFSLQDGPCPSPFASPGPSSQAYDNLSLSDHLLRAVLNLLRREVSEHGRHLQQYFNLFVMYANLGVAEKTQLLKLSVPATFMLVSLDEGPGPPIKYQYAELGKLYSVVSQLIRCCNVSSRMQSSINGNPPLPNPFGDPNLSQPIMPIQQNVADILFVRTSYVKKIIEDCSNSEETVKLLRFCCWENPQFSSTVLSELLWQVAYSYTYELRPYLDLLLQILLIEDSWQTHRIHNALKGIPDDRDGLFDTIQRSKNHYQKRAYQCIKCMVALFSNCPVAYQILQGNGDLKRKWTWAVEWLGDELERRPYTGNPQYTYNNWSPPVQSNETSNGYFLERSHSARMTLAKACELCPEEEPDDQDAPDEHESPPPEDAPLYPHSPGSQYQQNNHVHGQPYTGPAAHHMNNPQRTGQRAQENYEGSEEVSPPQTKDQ

COc1ccc(Cl)cc1NC(=O)CCl
inactive: [1] -0.48 | [2] -0.298 | [3] -0.985 | [4] -0.276 | [5] -0.485 | [6] -0.837 | [7] -0.335 | [8] -0.741 | [9] -0.669

— the supplement of paper PMC11732987, “Enantioselective OTUD7B fragment discovery through chemoproteomics screening and high-throughput optimisation” (Communications Chemistry, 2025)
